Measured values from PubChem BioAssay.
Activity calls are given as the source filed them. Unless noted, how the calls were made is not given here.

Experiments:
[1] = tested on: Wnt5a (protein binding on small-molecule microarray); assay: Wnt5a binders on small-molecule microarray, primary screen, biophysical, 635/667 nm fluorescence (AID 1142); conditions: 635 nm fluorescence, higher = more signal;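 further: fluorescence read at 667 nm with signal to noise per printed feature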
[2] = cell viability in Huh7 cells, primary screen, cytotoxicity control for HCV replication inhibitor project, CellTiter-Glo luminescence, basal, 48 h (AID 1143); conditions: Huh7 HCV replicon, higher = more signal, called active from +8 up or from −8 down;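 further: Huh7 hepatoma cells carrying a hepatitis C replication reporter with no stimulus; test concentration not given here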
[3] = P. aeruginosa biofilm formation inhibitors, primary screen, PAO1 strain, BacTiter-Glo luminescence, LB-PBS (AID 1144); conditions: 12 h, higher = more signal
[4] = CREB reporter modulators without forskolin, primary screen, cell-based, PC12, CRE-LacZ reporter, unstimulated (AID 1145); conditions: no forskolin, luminescence, 4.5 h, higher = more signal, called active from +8 up or from −8 down
[5] = CREB reporter modulators under forskolin, primary screen, cell-based, PC12, CRE-LacZ reporter, forskolin-stimulated (AID 1146); conditions: luminescence, 4.5 h, higher = more signal, called active from +8 up or from −8 down;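 further: PC12 cells with 6xCRE LacZ reporter stimulated by forskolin 10 µM; beta-galactosidase reporter signal reflecting CREB driven transcription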
[6] = target: Streptavidin (Streptomyces avidinii) (UniProt P22629); assay: streptavidin binders on small-molecule microarray, primary screen, artefact control for SMM compound annotation, biophysical, 635/667 nm fluorescence (AID 1147); conditions: streptavidin binding, higher = more signal;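 further: signal reflects streptavidin binding to arrayed compounds as a control protein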
Streptavidin (Streptomyces avidinii), sequence (P22629 whole entry, looked up): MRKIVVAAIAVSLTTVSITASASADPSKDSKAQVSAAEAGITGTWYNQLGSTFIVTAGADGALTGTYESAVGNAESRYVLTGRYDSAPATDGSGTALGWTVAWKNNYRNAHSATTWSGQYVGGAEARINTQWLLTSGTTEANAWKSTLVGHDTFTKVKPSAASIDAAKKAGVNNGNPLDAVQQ

[7] = small-molecule binders of probe aInhba, primary screen, biochemical, small-molecule microarray, 635/667 nm fluorescence (AID 1148); conditions: higher = more signal;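 further: score merges 667nm spot fluorescence with signal-to-noise for antibody binding to printed compounds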
Torsin-1A (Homo sapiens) [8] = target: Torsin-1A (Homo sapiens) (UniProt O14656); assay: torsin A binders from cell lysate, primary screen, small-molecule microarray, wild-type, 635/667 nm (AID 1149); conditions: COS7 hTOR1A-WT lysate, 635 nm fluorescence, higher = more signal
Torsin-1A (Homo sapiens), sequence (O14656 whole entry, looked up): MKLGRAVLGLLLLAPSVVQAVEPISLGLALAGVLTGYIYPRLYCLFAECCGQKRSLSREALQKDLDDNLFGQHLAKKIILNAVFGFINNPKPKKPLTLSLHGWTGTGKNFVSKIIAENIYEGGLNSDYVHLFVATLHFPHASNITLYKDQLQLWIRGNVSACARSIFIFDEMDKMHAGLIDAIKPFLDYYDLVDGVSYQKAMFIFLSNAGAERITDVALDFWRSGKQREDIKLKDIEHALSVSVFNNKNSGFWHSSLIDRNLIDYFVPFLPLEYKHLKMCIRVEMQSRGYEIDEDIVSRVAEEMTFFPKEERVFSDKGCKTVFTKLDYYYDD

Torsin-1A (Homo sapiens) [9] = target: Torsin-1A (Homo sapiens) (UniProt O14656); assay: small-molecule binders of mutant TOR1A in lysate, primary screen, cell lysate, small-molecule microarray, COS7 lysate, 635/667 nm fluorescence (AID 1150); conditions: COS7 hTOR1A mutant lysate, 635 nm fluorescence, higher = more signal;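 further: score pools 667 nm emission and signal to noise measuring lysate protein binding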
[10] = tested on: Sonic hedgehog protein (Shh); assay: small-molecule binders of Shh protein, primary screen, biochemical, small-molecule microarray, 635/667 nm fluorescence (AID 1151); conditions: small-molecule microarray binding, 635 nm fluorescence; higher = more signal;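 further: Shh protein binding to compounds spotted on small-molecule microarray slides; score combines spot fluorescence intensity with signal-to-noise across triplicate slides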
[11] = E. coli DRC41 culture turbidity changes, primary screen, E. coli filamentation inducer project, strain DRC41, OD650, 48 h (AID 1152);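 further: E. coli MC1000 strain DRC41 lacking acrAB efflux pump and sulA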; conditions: E. coli DRC41 (acrAB sulA), higher = more signal, called active from +8 up or from −8 down
[12] = small-molecule binders of probe aLefty1, primary screen, biochemical, small-molecule microarray, 635/667 nm fluorescence (AID 1153); conditions: higher = more signal;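 further: score merges spot fluorescence with signal-to-noise ratio from the scanned slide images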
[13] = PSAC antagonists in infected red cells, primary screen, cell-based, P. falciparum Indochina, OD700, 1 h (AID 1154); conditions: P. falciparum Indochina infected RBC osmotic lysis, higher = more signal, called active from +8 up or from −8 down
[14] = PSAC antagonists in infected red cells, primary screen, cell-based, P. falciparum Indochina, OD700, 2 h (AID 1155);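 further: lysis reports solute entry through the parasite surface anion channel PSAC; channel blockers reduce lysis of infected cells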; conditions: P. falciparum Indochina infected erythrocytes, osmotic lysis OD700; higher = more signal, called active from +8 up or from −8 down
[15] = osmotic lysis modulators in infected erythrocytes, primary screen, PSAC antagonist project, cell-based, P. falciparum Indochina, OD700, 3 h (AID 1156); conditions: higher = more signal, called active from +8 up or from −8 down
[16] = PSAC antagonists in infected red cells, primary screen, cell-based, P. falciparum Indochina, OD700, 18 h (AID 1157); conditions: P. falciparum Indochina infected erythrocytes, osmotic lysis OD700, 18 h; higher = more signal, called active from +8 up or from −8 down
[17] = modulators of S6 phosphorylation in cells, primary screen, cell-based, A549, cytoblot, luminescence, serum-stimulated (AID 1158); conditions: A549 phospho-S6 cytoblot, 5 h, higher = more signal;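 further: serum-stimulated A549 lung adenocarcinoma cells; signal is phosphorylated S6 detected by cytoblot immunostaining with HRP secondary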
[18] = target: NADPH oxidase 2 (Homo sapiens) (UniProt P04839); assay: NOX2-dependent H2O2 signal modulators, primary screen, NOX inhibitor project, cell-based, HEK293-NOX2, PMA-stimulated, Amplex Red fluorescence (AID 1159); conditions: 45 min, higher = more signal, called active from +8 up or from −8 down; further: test concentration not given here
NADPH oxidase 2 (Homo sapiens), sequence (P04839 whole entry, looked up): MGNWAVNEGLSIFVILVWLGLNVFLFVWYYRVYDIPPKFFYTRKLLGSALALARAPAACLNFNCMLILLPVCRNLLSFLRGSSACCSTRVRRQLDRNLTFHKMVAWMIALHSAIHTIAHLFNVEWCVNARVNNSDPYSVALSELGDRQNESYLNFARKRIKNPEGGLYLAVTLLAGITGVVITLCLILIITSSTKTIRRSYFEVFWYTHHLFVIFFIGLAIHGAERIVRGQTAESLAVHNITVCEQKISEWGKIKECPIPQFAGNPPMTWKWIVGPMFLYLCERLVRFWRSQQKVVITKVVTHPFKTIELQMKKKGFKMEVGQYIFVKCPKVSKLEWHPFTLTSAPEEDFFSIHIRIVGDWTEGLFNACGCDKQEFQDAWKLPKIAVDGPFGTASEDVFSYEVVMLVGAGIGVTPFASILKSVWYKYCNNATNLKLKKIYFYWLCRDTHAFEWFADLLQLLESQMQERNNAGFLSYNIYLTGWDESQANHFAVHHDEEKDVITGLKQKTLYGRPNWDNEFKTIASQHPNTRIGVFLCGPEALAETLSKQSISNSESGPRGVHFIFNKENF

[19] = target: NADPH oxidase 4 (Homo sapiens) (UniProt Q9NPH5); assay: NOX4-dependent H2O2 signal modulators, primary screen, NOX inhibitor project, cell-based, HEK293-NOX4, tetracycline-induced, Amplex Red fluorescence (AID 1160); conditions: 45 min, higher = more signal, called active from +8 up or from −8 down
NADPH oxidase 4 (Homo sapiens), sequence (Q9NPH5 whole entry, looked up): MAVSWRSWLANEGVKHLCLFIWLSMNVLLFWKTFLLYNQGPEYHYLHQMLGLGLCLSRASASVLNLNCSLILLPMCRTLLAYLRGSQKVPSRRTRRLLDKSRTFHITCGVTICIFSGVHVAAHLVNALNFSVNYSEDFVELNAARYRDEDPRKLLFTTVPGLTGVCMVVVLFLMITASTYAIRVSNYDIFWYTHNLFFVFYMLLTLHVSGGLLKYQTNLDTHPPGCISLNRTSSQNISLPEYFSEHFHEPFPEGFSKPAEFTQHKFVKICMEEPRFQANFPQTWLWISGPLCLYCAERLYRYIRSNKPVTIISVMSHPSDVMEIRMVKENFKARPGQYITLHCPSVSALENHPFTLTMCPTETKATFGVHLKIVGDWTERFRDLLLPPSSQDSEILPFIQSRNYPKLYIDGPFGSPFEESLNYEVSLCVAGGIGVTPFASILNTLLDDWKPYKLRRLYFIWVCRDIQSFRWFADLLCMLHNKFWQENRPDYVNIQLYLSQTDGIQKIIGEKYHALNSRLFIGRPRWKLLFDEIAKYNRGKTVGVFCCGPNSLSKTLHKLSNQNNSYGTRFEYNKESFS

[20] = target: NADPH oxidase 5 (Homo sapiens) (UniProt Q96PH1); assay: NOX5-dependent H2O2 signal modulators, primary screen, NOX inhibitor project, cell-based, HEK293-NOX5, Amplex Red fluorescence (AID 1161); conditions: HEK293-NOX5, ionomycin, 45 min, higher = more signal
NADPH oxidase 5 (Homo sapiens), sequence (Q96PH1 whole entry, looked up): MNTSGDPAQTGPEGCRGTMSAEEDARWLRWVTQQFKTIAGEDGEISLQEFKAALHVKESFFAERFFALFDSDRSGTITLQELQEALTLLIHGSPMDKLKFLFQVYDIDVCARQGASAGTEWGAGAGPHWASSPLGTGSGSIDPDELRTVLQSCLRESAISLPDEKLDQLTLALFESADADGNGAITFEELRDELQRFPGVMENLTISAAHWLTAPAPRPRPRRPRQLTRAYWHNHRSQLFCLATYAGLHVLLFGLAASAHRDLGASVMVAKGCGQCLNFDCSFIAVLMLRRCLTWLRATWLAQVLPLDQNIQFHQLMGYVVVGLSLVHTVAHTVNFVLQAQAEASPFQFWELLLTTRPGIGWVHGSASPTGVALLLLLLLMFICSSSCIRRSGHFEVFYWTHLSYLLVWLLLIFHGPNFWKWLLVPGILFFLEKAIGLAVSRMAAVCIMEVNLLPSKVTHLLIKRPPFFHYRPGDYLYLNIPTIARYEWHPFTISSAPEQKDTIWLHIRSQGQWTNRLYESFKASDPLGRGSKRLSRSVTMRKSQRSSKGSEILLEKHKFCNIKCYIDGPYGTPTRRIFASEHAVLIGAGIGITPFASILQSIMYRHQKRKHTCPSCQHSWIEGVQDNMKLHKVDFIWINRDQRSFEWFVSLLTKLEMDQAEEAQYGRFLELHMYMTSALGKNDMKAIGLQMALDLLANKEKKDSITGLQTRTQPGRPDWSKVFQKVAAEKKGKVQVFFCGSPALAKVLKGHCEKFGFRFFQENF

SMILES | composite z-score [1] | z-score [2] | z-score [3] | z-score [4] | z-score [5] | composite z-score [6] | composite z-score [7] | composite z-score (Torsin-1A (Homo sapiens) [8]) | composite z-score (Torsin-1A (Homo sapiens) [9]) | composite z-score [10] | z-score [11] | composite z-score [12] | z-score [13] | z-score [14] | z-score [15] | z-score [16] | z-score [17] | z-score [18] | z-score [19] | z-score [20]
C=CCNC(=O)[C@@H]1[C@H]2C(=O)O[C@H](c3ccccc3)[C@H](c3ccccc3)N2[C@H](c2ccc(OCCO)cc2)[C@@]12C(=O)Nc1ccc(C#Cc3ccc(OC)cc3)cc12 | 0.233 | -4.16 (inactive) | -0.486 (inactive) | -0.195 (inactive) | 0.236 (inactive) | 1.01 | 0.0125 | 0.406 | 0.602 | 1.64 | 0.411 (inactive) | 0.498 | 3.18 (inactive) | 1.46 (inactive) | 0.931 (inactive) | 0.677 (inactive) | 0.278 | 1.04 (inactive) | -1.11 (inactive) | 0.959
CC(C)N1C(=O)[C@@]2(Cc3ccccc31)c1ccccc1C(=O)N(C1CCCCC1)[C@H]2c1ccc(CO)cc1 | 0.0034 | -0.8 (inactive) | -0.868 (inactive) | -0.141 (inactive) | 0.815 (inactive) | -0.169 | -0.0987 | -0.245 | 0.333 | 1.99 | 0.04 (inactive) | -0.101 | 0.206 (inactive) | 0.195 (inactive) | 0.516 (inactive) | 0.378 (inactive) | 0.0252 | 0.111 (inactive) | 0.217 (inactive) | -0.638
CC(C)C[C@@H]1NC(=O)[C@H]2C[C@@H](C(=O)NCCCCCCN(C)C)[C@@H](c3ccc(O)cc3)N2C1=O | 0.836 | -0.29 (inactive) | -0.041 (inactive) | -0.398 (inactive) | 0.425 (inactive) | 0.189 | -0.147 | 1.47 | 1.52 | 1.97 | -0.655 (inactive) | -0.0573 | 0.977 (inactive) | -0.116 (inactive) | -0.0599 (inactive) | -0.288 (inactive) | -0.384 | 0.193 (inactive) | 0.268 (inactive) | 0.0226
COc1ccc([C@H]2OC[C@@H]3CC4(CC=CC4)C(=O)N32)cc1 | 0.0071 | 0.377 (inactive) | 0.25 (inactive) | 0.236 (inactive) | 0.249 (inactive) | 0.193 | -0.159 | -0.477 | -0.436 | 1.92 | -0.56 (inactive) | 0.0406 | 0.486 (inactive) | 0.477 (inactive) | -0.51 (inactive) | 0.136 (inactive) | -0.516 | 0.777 (inactive) | 0.674 (inactive) | 0.291
CCCCCCC#C[Si](O[C@H](c1ccccc1)c1cn([C@H](CO)Cc2ccccc2)nn1)(C(C)C)C(C)C | -0.193 | -0.866 (inactive) | -0.235 (inactive) | -0.215 (inactive) | -0.0183 (inactive) | -0.463 | -0.128 | -1.01 | 0.211 | 0.537 | 2.03 (inactive) | -0.217 | 0.704 (inactive) | 0.268 (inactive) | -0.55 (inactive) | 0.602 (inactive) | 0.447 | -1.25 (inactive) | -0.227 (inactive) | -2.2
